{"source": "PubChem BioAssay (Tox21)", "note": "Results filed as inconclusive are left out. A call without a number means that no potency is given here. A number with no mark means an inactive call. The source made the active and inactive calls. The call rests on the fitted dose curve; in most records, active means well fitted activation curve with a large enough effect in the repeat runs; inconclusive means weak or mixed curves; inactive means flat fitted curve, though single readings scatter."}
{"test": "A CellTox Green Cytotoxicity Assay to monitor cytotoxicity in HEK293 cells - 16 hour (AID 1224888); further: nearly all actives have a fitted effect of over 35% in size", "conditions": "CellTox Green fluorescence; series mostly up to 76.8 µM", "text": "National Center for Advancing Translational Sciences [NCATS]\nNIH Chemical Genomics Center [NCGC]\nU.S. Environmental Protection Agency [EPA]\nNational Institutes of Environmental Health Sciences [NIEHS]\nNational Toxicology Program [NTP]\nCell-based models are critical for drug discovery. Determining the natural cytotoxic effects resulting from test compounds is an essential research activity. A CellTox Green Cytotoxicity Assay to monitor cytotoxicity in real time of continues cell culture during 40 hours of the compound treatment was used to screen Tox21 10K library compounds in Hek293 cells. CellTox Green Cytotoxicity Assay is a nonlytic, homogeneous, biofluorescent method to measure cytotoxicity in cell culture after experimental manipulation. The assay system uses a proprietary asymmetric cyanine dye that is excluded from viable cells but preferentially stains the dead cell's DNA. […] Viable cells produce no appreciable increases in fluorescence. Therefore, the fluorescence signal produced by the binding interaction with dead cell DNA is proportional to cytotoxicity.\nThe mixture of Hek293 cell suspension and reagents were dispensed at 600cells/6 ul/well in 1536-well tissue culture treated black solid bottom plates using a Multidrop dispenser. After the assay plates were incubated at a 37 C/5% CO2 incubator for 5 hours, 23 nL of compounds dissolved in DMSO, positive and negative controls was transferred to the assay plate by a pintool work station. The plates were incubated at 37 C for 40 hours. The fluorescence intensity were measured at 0h, 8h, 16h, 24h, 32h and 40h time points using ViewLux plate reader during compound treatment."}
{"smiles": "C[C@]12C=CC(=O)C=C1CC[C@@H]1[C@@H]2CC[C@@]2(C)[C@H]1CC[C@]2(C)O", "Potency": "inactive"}
{"smiles": "CC(C)(N)Cc1ccccc1Cl", "Potency": "inactive"}
{"smiles": "CNC(=O)Oc1ccccc1C(C)C", "Potency": "inactive"}
{"smiles": "O=C(O)C(Cl)Br", "note": "(stereo not given)", "Potency": "inactive"}
{"smiles": "COc1cc(CCN)cc(OC)c1OC", "Potency": "inactive"}
{"smiles": "CCN(CCO)CCO", "Potency": "inactive"}
{"smiles": "CCCC(C)(COC(N)=O)COC(N)=O", "Potency": "inactive"}
{"smiles": "NCC1(CC(=O)O)CCCCC1", "Potency": "inactive"}
{"smiles": "CC(Cl)(Cl)Cl", "Potency": "inactive"}
{"smiles": "CC(C)(C1CCC(O)CC1)C1CCC(O)CC1", "note": "(stereo not given)", "Potency": "inactive"}
{"smiles": "COc1cccc(C=O)c1", "Potency": "inactive"}
{"smiles": "CCN1CCCC1CNC(=O)C(O)(c1ccccc1)c1ccccc1", "note": "(stereo not given)", "Potency": "inactive"}
{"smiles": "CC1NCCOC1c1ccccc1", "note": "(stereo not given)", "Potency": "inactive"}
{"smiles": "O=c1[nH]oc2c1CCNC2", "Potency": "inactive"}
{"smiles": "COC(=O)c1ccccc1CS(=O)(=O)NC(=O)Nc1nc(OC)cc(OC)n1", "Potency": "inactive"}
{"smiles": "CN=CNc1ccc(C)cc1C", "Potency": "inactive"}
{"smiles": "CCCCOC(C)=O", "Potency": "inactive"}
{"smiles": "NC1(c2ccccc2)CCCCC1", "Potency": "inactive"}
{"smiles": "CC(C)(C)c1cc(O)ccc1O", "Potency": "inactive"}
{"smiles": "CCOC(=O)C(Cl)Cc1cc(-n2nc(C)n(C(F)F)c2=O)c(F)cc1Cl", "note": "(stereo not given)", "Potency": "inactive"}
{"smiles": "ClC(Cl)(Cl)Cl", "Potency": "inactive"}
{"smiles": "NNCc1ccccc1", "Potency": "inactive"}
{"smiles": "CC1N=C(N)OC1c1ccccc1", "note": "(stereo not given)", "Potency": "inactive"}
{"smiles": "O=[N+]([O-])c1cccc(CCl)c1", "Potency": "inactive"}
{"smiles": "CC(Cc1ccccc1)NCCCCl", "note": "(stereo not given)", "Potency": "inactive"}
{"smiles": "Cn1c(CCCC(=O)O)nc2cc(N(CCCl)CCCl)ccc21", "Potency": "inactive"}
{"smiles": "ClCCCCCCCl", "Potency": "inactive"}
{"smiles": "CCOC(=O)COc1ccc(Cl)cc1Cl", "Potency": "inactive"}
{"smiles": "CN(C)C1CCCCC1", "Potency": "inactive"}
{"smiles": "Cn1c(N)nc2c3cccnc3ccc21", "Potency": "inactive"}
{"smiles": "Cc1cc(OC(=O)N(C)C)nn1C(=O)N(C)C", "Potency": "inactive"}
{"smiles": "CCC1(CC)C(=O)C=CNC1=O", "Potency": "inactive"}
{"smiles": "C[C@H](N)C(=O)c1ccccc1", "Potency": "inactive"}
{"smiles": "Brc1c(Br)c(Br)c(Br)c(Br)c1Br", "activity change": "4.52% [at 6.97 µM, hits give high values]"}
{"smiles": "CCCCCCCC(=O)Cl", "Potency": "inactive"}
{"smiles": "O=[N+]([O-])CCO", "Potency": "inactive"}
{"smiles": "COc1cc(CC(C)N)cc(OC)c1OC", "note": "(stereo not given)", "Potency": "inactive"}
{"smiles": "Cc1ccc2c(c1)C1CN(C)CCC1N2", "note": "(stereo not given)", "activity change": "-0.0479% [at 15.8 µM, hits give high values]"}
{"smiles": "Clc1nc(Cl)nc(Nc2ccccc2Cl)n1", "Potency": "inactive"}
{"smiles": "O=CCCl", "Potency": "inactive"}
